{"source": "PubChem BioAssay (Tox21)", "key": {"[1]": {"experiment": "qHTS assay to identify small molecule antagonists of the retinoid acid receptor (RAR) signaling pathway - cell viability counter screen (AID 1159551); also: nearly all actives have a fitted effect of over 35% in size", "outline": "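C3RL4 RARE-luciferase line; cpds + retinol 1 uM final, 6 h, 37 C/5% CO2; CellTiter-Glo ATP luminescence, 30 min RT.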"}, "[2]": {"experiment": "qHTS assay to identify small molecule agonists of the retinoic acid receptor (RAR) signaling pathway (AID 1159553)", "outline": "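RARE-luc C3RL4 cells; overnight attachment 37 C/5% CO2; compound (DMSO) 6 hr; luciferase reagent, 30 min RT; luminescence read-out.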"}, "[3]": {"experiment": "qHTS assay to identify small molecule antagonists of the estrogen related receptor (ERR) signaling pathway from Tox21 library - cell viability counter screen (AID 1224834); also: nearly all actives have a fitted effect of over 30% in size", "outline": "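Multiplexed viability counter screen in ERR cells: 17.5 h compound exposure at 37 C, CellTiter-Fluor added, 30 min at 37 C/5% CO2, fluorescence read.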"}, "[4]": {"experiment": "qHTS assay to identify small molecule antagonists of the retinoic acid receptor (RAR) signaling pathway (AID 1159552; also: nearly all actives have a fitted effect of over 50% in size)", "outline": "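Luminescence from a RARE luciferase reporter in C3RL4 cells served as read-out. Cells received compounds together with 1 uM final retinol and incubated 6 hr at 37 C before detection reagent was added for 30 min at room temperature.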"}}, "note": "Values joined by “and” are separate entries in the source; they are usually repeats but may differ in a detail not shown here. Identical values can stand only once. Results filed as inconclusive are left out. Where a call stands in place of a potency, no number is given. Values without a mark were called inactive. Active and inactive are the calls of the source. Calls follow the shape of the dose curve; as a rule, active = well fitted curve in the direction sought with a large enough effect in the repeat runs; inconclusive = weak or mixed curves; inactive = no such curve, though single readings can be large; an effect the other way counts as inactive or inconclusive. Potency is read from the fitted curve at half-maximal effect."}
{"smiles": "CCCCCCCCCCCCN=C(N)N", "values": [{"measurement": "activity change, negative = cytotoxicity", "setting": "[1]", "value": "2.05% [at 3.27 µM]"}, {"measurement": "activation", "setting": "[2]", "value": "-2.89% [at 3.75 µM]"}, {"measurement": "viability change, negative = cytotoxic", "setting": "[3]", "value": "1.13% [at 3.27 µM]"}]}
{"smiles": "CCOC(=O)C1OC1(C)c1ccccc1", "note": "(configuration not stated)", "values": [{"measurement": "Potency", "setting": "[1]", "value": "inactive"}, {"measurement": "Potency", "setting": "[3]", "value": "inactive"}]}
{"smiles": "C#CC(O)(C=CCl)CC", "note": "(configuration not stated)", "values": [{"measurement": "Potency", "setting": "[1]", "value": "inactive"}, {"measurement": "Potency", "setting": "[2]", "value": "inactive"}, {"measurement": "Potency", "setting": "[3]", "value": "inactive"}]}
{"smiles": "CCCC[N+](CCCC)(CCCC)CCCC", "values": [{"measurement": "Potency", "setting": "[1]", "value": "inactive"}, {"measurement": "Potency", "setting": "[2]", "value": "inactive"}, {"measurement": "Potency", "setting": "[3]", "value": "inactive"}]}
{"smiles": "CC1(C)CC(=O)CC(C)(C)N1[O]", "values": [{"measurement": "Potency", "setting": "[1]", "value": "inactive"}, {"measurement": "Potency", "setting": "[2]", "value": "inactive"}, {"measurement": "Potency", "setting": "[3]", "value": "inactive"}]}
{"smiles": "CCOC(C(=O)OCCN(C)C)(c1ccccc1)c1ccccc1", "values": [{"measurement": "Potency", "setting": "[1]", "value": "inactive"}, {"measurement": "Potency", "setting": "[2]", "value": "inactive"}, {"measurement": "Potency", "setting": "[3]", "value": "inactive"}]}
{"smiles": "C[CH2][Hg][S]c1ccccc1C(=O)O", "values": [{"measurement": "Potency", "setting": "[1]", "value": "13.7 µM (active) and 18.8 µM (active)"}, {"measurement": "Potency", "setting": "[3]", "value": "6.86 µM (active) and 9.44 µM (active)"}]}
{"smiles": "O=C(O)C(O)C(O)C(=O)O", "note": "(configuration not stated)", "values": [{"measurement": "Potency", "setting": "[1]", "value": "inactive"}, {"measurement": "Potency", "setting": "[3]", "value": "inactive"}]}
{"smiles": "Nc1ccccc1C(=O)OCCc1ccccc1", "values": [{"measurement": "Potency", "setting": "[4]", "value": "inactive"}, {"measurement": "Potency", "setting": "[2]", "value": "173 nM (active) and 122 nM (active)"}]}
{"smiles": "CCC(=O)O[C@@H]1C=C2CCC3C(CCC4(C)C3CC[C@@H]4OC(=O)CC)C2CC1", "note": "(some centres not stated)", "values": [{"measurement": "Potency", "setting": "[1]", "value": "inactive"}, {"measurement": "Potency", "setting": "[3]", "value": "inactive"}]}
{"smiles": "O=[N+]([O-])/C=C/c1ccccc1", "values": [{"measurement": "Potency", "setting": "[3]", "value": "19.6 µM (active)"}]}
{"smiles": "O=C(O)c1ccc(=O)[nH]c1", "values": [{"measurement": "Potency", "setting": "[1]", "value": "inactive"}, {"measurement": "Potency", "setting": "[3]", "value": "inactive"}]}
{"smiles": "O=C(CCl)CCl", "values": [{"measurement": "Potency", "setting": "[1]", "value": "inactive"}, {"measurement": "Potency", "setting": "[3]", "value": "inactive"}]}
{"smiles": "CC(=O)OC(c1ccccc1)C(Cl)(Cl)Cl", "note": "(configuration not stated)", "values": [{"measurement": "Potency", "setting": "[1]", "value": "inactive"}, {"measurement": "Potency", "setting": "[3]", "value": "inactive"}]}
{"smiles": "NCCc1cc(O)c(O)cc1O", "values": [{"measurement": "Potency", "setting": "[1]", "value": "inactive"}, {"measurement": "Potency", "setting": "[3]", "value": "inactive"}]}
{"smiles": "CCCCCCCCn1sccc1=O", "values": [{"measurement": "Potency", "setting": "[1]", "value": "68.7 µM (active) and 64.1 µM (active)"}, {"measurement": "Potency", "setting": "[3]", "value": "27.4 µM (active) and 16.1 µM (active)"}]}
{"smiles": "CN(C)c1ccc(N=O)cc1", "values": [{"measurement": "Potency", "setting": "[4]", "value": "24.4 µM (active)"}, {"measurement": "Potency", "setting": "[3]", "value": "27.4 µM (active) and 48.6 µM (active)"}]}
{"smiles": "CCCC(C)(COC(N)=O)COC(=O)NC(C)C", "note": "(configuration not stated)", "values": [{"measurement": "Potency", "setting": "[1]", "value": "inactive"}, {"measurement": "Potency", "setting": "[3]", "value": "inactive"}]}
{"smiles": "CCCCCCCCCCCC[N+](C)(C)CCOc1ccccc1", "values": [{"measurement": "Potency", "setting": "[1]", "value": "61.1 µM (active)"}, {"measurement": "Potency", "setting": "[3]", "value": "61.1 µM (active) and 26.6 µM (active)"}]}
{"smiles": "CC(C)[C@@H](C(=O)O[C@@H](C#N)c1cccc(Oc2ccccc2)c1)c1ccc(Cl)cc1", "values": [{"measurement": "Potency", "setting": "[1]", "value": "inactive"}, {"measurement": "Potency", "setting": "[3]", "value": "inactive"}]}
{"smiles": "CCCC1CCCCN1", "note": "(configuration not stated)", "values": [{"measurement": "Potency", "setting": "[1]", "value": "inactive"}, {"measurement": "Potency", "setting": "[3]", "value": "inactive"}]}
{"smiles": "CC(C)(C#N)C(C)(C)C#N", "values": [{"measurement": "Potency", "setting": "[1]", "value": "inactive"}, {"measurement": "Potency", "setting": "[3]", "value": "inactive"}]}
{"smiles": "CCCC[N+]1(C)[C@@H]2CC(OC(=O)[C@H](CO)c3ccccc3)C[C@H]1[C@@H]1O[C@@H]12", "note": "(some centres not stated)", "values": [{"measurement": "Potency", "setting": "[1]", "value": "inactive"}, {"measurement": "Potency", "setting": "[3]", "value": "inactive"}]}
{"smiles": "Oc1cccc(Cl)c1", "values": [{"measurement": "Potency", "setting": "[1]", "value": "inactive"}, {"measurement": "Potency", "setting": "[3]", "value": "inactive"}]}
{"smiles": "CCCCNC(=O)OCC#CI", "values": [{"measurement": "Potency", "setting": "[1]", "value": "68.2 µM (active)"}, {"measurement": "Potency", "setting": "[3]", "value": "54.2 µM (active) and 68.6 µM (active)"}]}
{"smiles": "C[C@@H]1C[C@@H]([C@H](O)CC2CC(=O)NC(=O)C2)C(=O)[C@@H](C)C1", "values": [{"measurement": "Potency", "setting": "[3]", "value": "430 nM (active) and 154 nM (active) and 266 nM (active)"}]}
{"smiles": "CCCC[P+](CC)(CCCC)CCCC", "note": "(tested in a mixture with another compound)", "values": [{"measurement": "Potency", "setting": "[1]", "value": "inactive"}, {"measurement": "Potency", "setting": "[3]", "value": "inactive"}]}
{"smiles": "CCC(C)(C)O", "values": [{"measurement": "Potency", "setting": "[1]", "value": "inactive"}, {"measurement": "Potency", "setting": "[3]", "value": "inactive"}]}
{"smiles": "C[Si](Cn1cncn1)(c1ccc(F)cc1)c1ccc(F)cc1", "values": [{"measurement": "Potency", "setting": "[1]", "value": "inactive"}, {"measurement": "Potency", "setting": "[3]", "value": "63.1 µM (active) and 48.6 µM (active)"}]}
{"smiles": "C#C[C@]1(O)CC[C@H]2[C@@H]3CCC4=CC(=O)CCC4=C3C=C[C@@]21CC", "values": [{"measurement": "Potency", "setting": "[1]", "value": "inactive"}, {"measurement": "Potency", "setting": "[3]", "value": "21.1 µM (active)"}]}
{"smiles": "O=[N+]([O-])c1cc(Cl)c(Cl)cc1Cl", "values": [{"measurement": "Potency", "setting": "[1]", "value": "inactive"}, {"measurement": "Potency", "setting": "[3]", "value": "inactive"}]}
{"smiles": "Nc1cccc2ccccc12", "values": [{"measurement": "Potency", "setting": "[1]", "value": "inactive"}, {"measurement": "Potency", "setting": "[3]", "value": "inactive"}]}
{"smiles": "OCC1CO1", "note": "(configuration not stated)", "values": [{"measurement": "Potency", "setting": "[1]", "value": "inactive"}, {"measurement": "Potency", "setting": "[3]", "value": "inactive"}]}
{"smiles": "CC(O)CN1CCN(CC(=O)[O-])CCN(CC(=O)[O-])CCN(CC(=O)[O-])CC1.[Gd+3]", "note": "(configuration not stated)", "values": [{"measurement": "Potency", "setting": "[1]", "value": "inactive"}, {"measurement": "Potency", "setting": "[3]", "value": "inactive"}]}
{"smiles": "C[N+]1(CCF)[C@@H]2CC[C@H]1CC(OC(=O)C(O)(c1ccccc1)c1ccccc1)C2", "note": "(some centres not stated)", "values": [{"measurement": "Potency", "setting": "[1]", "value": "inactive"}, {"measurement": "Potency", "setting": "[3]", "value": "inactive"}]}
{"smiles": "COc1cc(CC#N)cc(OC)c1OC", "values": [{"measurement": "Potency", "setting": "[1]", "value": "inactive"}, {"measurement": "Potency", "setting": "[3]", "value": "inactive"}]}
{"smiles": "Cc1ccc(N)c(C)c1", "values": [{"measurement": "Potency", "setting": "[1]", "value": "inactive"}, {"measurement": "Potency", "setting": "[3]", "value": "inactive"}]}
{"smiles": "[Cl-].[Cl-].[Hg+2]", "values": [{"measurement": "Potency", "setting": "[1]", "value": "27.2 µM (active) and 6.11 µM (active)"}, {"measurement": "Potency", "setting": "[3]", "value": "6.08 µM (active) and 4.33 µM (active)"}]}
{"smiles": "CC(C)C1(C)N=C(c2ncccc2C(=O)O)NC1=O", "note": "(configuration not stated)", "values": [{"measurement": "Potency", "setting": "[1]", "value": "inactive"}, {"measurement": "Potency", "setting": "[3]", "value": "inactive"}]}
{"smiles": "CC(CC(C(N)=O)(c1ccccc1)c1ccccc1)N(C)C", "note": "(configuration not stated)", "values": [{"measurement": "Potency", "setting": "[3]", "value": "inactive"}]}
{"smiles": "CN1C[C@H](C(=O)N[C@]2(C)O[C@@]3(O)[C@@H]4CCCN4C(=O)[C@H](Cc4ccccc4)N3C2=O)C=C2c3cccc4[nH]cc(c34)C[C@H]21", "values": [{"measurement": "Potency", "setting": "[1]", "value": "inactive"}, {"measurement": "Potency", "setting": "[3]", "value": "24.4 µM (active) and 9.01 µM (active)"}]}
{"smiles": "C=CCOCC1CO1", "note": "(configuration not stated)", "values": [{"measurement": "Potency", "setting": "[1]", "value": "inactive"}, {"measurement": "Potency", "setting": "[3]", "value": "inactive"}]}
{"smiles": "CC(C)CCCCCCCOC(=O)c1ccccc1C(=O)OCCCCCCCC(C)C", "values": [{"measurement": "Potency", "setting": "[1]", "value": "inactive"}, {"measurement": "Potency", "setting": "[3]", "value": "inactive"}]}
{"smiles": "CC(Cc1ccccc1)NCc1ccccc1Cl", "note": "(configuration not stated)", "values": [{"measurement": "Potency", "setting": "[1]", "value": "inactive"}, {"measurement": "Potency", "setting": "[3]", "value": "inactive"}]}
{"smiles": "O=[N+]([O-])O[C@H]1CO[C@H]2[C@@H]1OC[C@H]2O[N+](=O)[O-]", "values": [{"measurement": "Potency", "setting": "[1]", "value": "inactive"}, {"measurement": "Potency", "setting": "[3]", "value": "inactive"}]}
